Assay results taken from PubChem BioAssay AID1546 (The Scripps Research Institute Molecular Screening Center, 2009).
The list shows a part of the results. The source made the active and inactive calls. Cut-off read from the data, not from the text of the source: active = activation above about 45%; inactive = the rest.

target: Neuropeptide Y receptor type 1 (Homo sapiens) (UniProt P25929); assay: NPY-Y1 potentiators or agonists, confirmation, cell-based (AID 1546); details: cell-based NPY-Y1 potentiator/agonist assay; at 3.6 µM; hits give high values;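 note: cells challenged with NPY at its EC10 plus isoproterenol stimulus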
Sequence (P25929 whole entry, looked up): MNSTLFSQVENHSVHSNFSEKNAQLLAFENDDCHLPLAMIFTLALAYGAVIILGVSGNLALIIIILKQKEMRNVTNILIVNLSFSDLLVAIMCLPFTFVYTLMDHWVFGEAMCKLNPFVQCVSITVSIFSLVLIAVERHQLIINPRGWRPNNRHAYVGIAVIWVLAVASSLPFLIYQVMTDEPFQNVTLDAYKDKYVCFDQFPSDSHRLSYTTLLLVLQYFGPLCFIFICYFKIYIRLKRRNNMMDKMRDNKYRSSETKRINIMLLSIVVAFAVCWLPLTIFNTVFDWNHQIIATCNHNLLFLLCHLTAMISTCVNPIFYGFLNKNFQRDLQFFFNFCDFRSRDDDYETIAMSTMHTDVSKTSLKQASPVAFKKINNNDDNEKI

Row | Compound | activation
1 | O=C(Nc1ccccc1C(F)(F)F)c1cc(-c2ccc(O)cc2)on1 | 2.15% (inactive)
2 | COC(=O)c1ccc(NC(=O)CN(c2ccc(C)cc2)S(=O)(=O)c2c(C)n[nH]c2C)cc1 | 43% (inactive)
3 | COC(=O)c1sc(-c2ccc(C(C)(C)C)cc2)cc1NC(=O)/C=C/C(=O)O | 40.8% (inactive)
4 | CC1=C/C(=N\OS(=O)(=O)c2ccccc2)C=CC1=O | 7.41% (inactive)
5 | COCCn1nnnc1C(c1ccccc1Cl)N1CCN(c2ccccc2OC)CC1 (stereo unspecified) | -14.9% (inactive)
6 | O=C1/C(=C/c2coc3ccc(O)cc3c2=O)SC(=S)N1c1ccccc1 | 26.1% (inactive)
7 | CC(=O)c1ccc(NC(=O)C2CC(=O)Nc3nc4ccccc4n32)cc1 (stereo unspecified) | 38.7% (inactive)
8 | O=C(Nc1ccc2c(c1)CCC2)c1cccc(S(=O)(=O)Nc2ccccc2Cl)c1 | 5.62% (inactive)
9 | CSc1nc(-c2ccco2)nn1C(=O)c1ccccc1Cl | 31.6% (inactive)
10 | CCn1c2ccccc2c2cc(NC(=O)Nc3ccc([N+](=O)[O-])cc3C)ccc21 | 26.1% (inactive)
11 | CN1C(=O)c2ccccc2C(C(=O)NCCCN2CCCC2)C1c1c[nH]c2ccccc12 (stereo unspecified) | 7.17% (inactive)
12 | N#Cc1ccc(C(=O)Nc2nc(-c3cccs3)c(C(=O)C(F)(F)F)s2)cc1 | -50.3% (inactive)
13 | O=[N+]([O-])c1cc(Cl)cc(/C=N/NC(=S)Nc2cc(S(=O)(=O)N3CCOCC3)ccc2Cl)c1O | 72.1% (active)
14 | O=C(c1cccs1)N1CCN(C(=O)N2CCOCC2)CC1 | -4.4% (inactive)
15 | Cc1ccccc1NCC(=O)N/N=C\c1ccc([N+](=O)[O-])s1 | 34.6% (inactive)
16 | Cc1cccc(OCC(O)CN2CCN(CCN3C(=O)c4cccc5cccc(c45)C3=O)CC2)c1C (stereo unspecified) | 63.5% (active)
